Assay results reported in PubChem BioAssay (NCATS).
Results filed as inconclusive are left out. Active and inactive are the calls of the source. Calls come from the whole dose curve; as a rule, active = well fitted curve in the direction sought with a large enough effect; inconclusive = small, poorly fitted or top-dose-only effect, or another doubt; inactive = no such curve, though single readings can be large; an effect the other way counts as inactive or inconclusive.

Experiments:
[1] = Quantitative High-Throughput drug screen in 47 multiple myeloma cell lines against the NCATS MIPE library collection: FR4_PLB cell viability assay (AID 1918924; note: nearly all actives have a fitted effect of over 35% in size)
Procedure, shortened: (§1)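 Luminescent ATP measurement with CellTiter-Glo gives viability, scaled between DMSO-only wells (100%) and media-only wells (0%). Cells, 500 per well, faced library compounds for 48 hours at 37C.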

[2] = Quantitative High-Throughput drug screen in 47 multiple myeloma cell lines against the NCATS MIPE library collection: Delta47_JCRB cell viability assay (AID 1918925; note: nearly all actives have a fitted effect of over 45% in size)
Procedure, shortened: as §1

[3] = Quantitative High-Throughput drug screen in 47 multiple myeloma cell lines against the NCATS MIPE library collection: EJM_DSMZ cell viability assay (AID 1918926; note: nearly all actives have a fitted effect of over 30% in size)
Procedure, shortened: as §1

[4] = Quantitative High-Throughput drug screen in 47 multiple myeloma cell lines against the NCATS MIPE library collection: AMO1_DSMZ cell viability assay (AID 1918927; note: nearly all actives have a fitted effect of over 30% in size)
Procedure, shortened: as §1

[5] = Quantitative High-Throughput drug screen in 47 multiple myeloma cell lines against the NCATS MIPE library collection: ARP1_JJKsccF8 cell viability assay (AID 1918928; note: nearly all actives have a fitted effect of over 40% in size)
Procedure, shortened: (§2)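 ATP readout (CellTiter-Glo), 48 h drug incubation, 37 °C/5% CO2, 500 cells per well; normalisation to DMSO (100%) and media-only (0%) controls.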

[6] = Quantitative High-Throughput drug screen in 47 multiple myeloma cell lines against the NCATS MIPE library collection: ARD_JJKsccE7 cell viability assay (AID 1918929)
Procedure, shortened: as §1

[7] = Quantitative High-Throughput drug screen in 47 multiple myeloma cell lines against the NCATS MIPE library collection: Karpas620_DSMZ cell viability assay (AID 1918959); note: nearly all actives have a fitted effect of over 30% in size
Procedure, shortened: as §1

[8] = Quantitative High-Throughput drug screen in 47 multiple myeloma cell lines against the NCATS MIPE library collection: KMM1_JCRB cell viability assay (AID 1918960); note: nearly all actives have a fitted effect of over 30% in size
Procedure, shortened: as §2

[9] = Quantitative High-Throughput drug screen in 47 multiple myeloma cell lines against the NCATS MIPE library collection: KHM11_PLB cell viability assay (AID 1918962); note: nearly all actives have a fitted effect of over 35% in size
Procedure, shortened: as §1

[10] = Quantitative High-Throughput drug screen in 47 multiple myeloma cell lines against the NCATS MIPE library collection: INA6_PLB cell viability assay (AID 1918965; note: nearly all actives have a fitted effect of over 55% in size)
Procedure, shortened: (§3)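 Steps: seed 500 cells per well; pin-transfer MIPE 4.0 library; incubate 48 h at 37C, 5% CO2, humidified; add CellTiter-Glo, 5 min room temperature; read luminescence.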

[11] = Quantitative High-Throughput drug screen in 47 multiple myeloma cell lines against the NCATS MIPE library collection: JJN3_DSMZ cell viability assay (AID 1918966; note: nearly all actives have a fitted effect of over 50% in size)
Procedure, shortened: as §1

[12] = Quantitative High-Throughput drug screen in 47 multiple myeloma cell lines against the NCATS MIPE library collection: H1112_PLB cell viability assay (AID 1918967; note: nearly all actives have a fitted effect of over 30% in size)
Procedure, shortened: as §1

[13] = Quantitative High-Throughput drug screen in 47 multiple myeloma cell lines against the NCATS MIPE library collection: Karpas25_ECACC cell viability assay (AID 1918968; note: nearly all actives have a fitted effect of over 35% in size)
Procedure, shortened: as §1

[14] = Quantitative High-Throughput drug screen in 47 multiple myeloma cell lines against the NCATS MIPE library collection: KMS27_JCRB cell viability assay (AID 1918970); note: nearly all actives have a fitted effect of over 30% in size
Procedure, shortened: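 ATP-based viability (CellTiter-Glo luminescence) is measured in cells treated 48 h with approved and investigational drugs at 37 °C. Controls are DMSO-only wells for full viability and media-only wells for none.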

[15] = Quantitative High-Throughput drug screen in 47 multiple myeloma cell lines against the NCATS MIPE library collection: KMS12BM_JCRB cell viability assay (AID 1918971); note: nearly all actives have a fitted effect of over 35% in size
Procedure, shortened: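 qHTS of the MIPE 4.0 collection: 500 myeloma cells/well, 48 h drug exposure at 37C in 5% CO2, then CellTiter-Glo for 5 min at room temperature before luminescence reading.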

[16] = Quantitative High-Throughput drug screen in 47 multiple myeloma cell lines against the NCATS MIPE library collection: KMS12PE_JCRB cell viability assay (AID 1918972); note: nearly all actives have a fitted effect of over 30% in size; for viability: series mostly up to about 46 µM
Procedure, shortened: as §3

[17] = Quantitative High-Throughput drug screen in 47 multiple myeloma cell lines against the NCATS MIPE library collection: KMS20_JCRB cell viability assay (AID 1918973); note: nearly all actives have a fitted effect of over 45% in size
Procedure, shortened: as §1

[18] = Quantitative High-Throughput drug screen in 47 multiple myeloma cell lines against the NCATS MIPE library collection: JIM3_ECACC cell viability assay (AID 1918963; note: nearly all actives have a fitted effect of over 35% in size)
Procedure, shortened: as §1

[19] = Quantitative High-Throughput drug screen in 47 multiple myeloma cell lines against the NCATS MIPE library collection: JIM1_ECACC cell viability assay (AID 1918964)
Procedure, shortened: as §1
Potency is the fitted concentration of half-maximal effect.

CC(NCc1ccc2c(c1)nc(NC(=O)c1ccc(-c3cn[nH]c3)s1)n2CC(C)(C)O)C(C)(C)C (stereo not given)
Potency [1]: 0.372 µM (active) | Potency [2]: 83.3 nM (active) | Potency [3]: 0.372 µM (active) | Potency [4]: 166 nM (active) | Potency [5]: 0.418 µM (active) | Potency [6]: 296 nM (active) | Potency [7]: 0.264 µM (active) | Potency [8]: 0.235 µM (active) | Potency [9]: 0.0935 µM (active) | Potency [10]: 0.0833 µM (active) | Potency [11]: 0.264 µM (active) | Potency [12]: 0.469 µM (active) | Potency [13]: 264 nM (active) | Potency [14]: 0.0833 µM (active) | Potency [15]: 1.05 µM (active) | Potency [16]: 0.264 µM (active) | Potency [17]: 0.235 µM (active)

CNc1nccc(-c2cccnc2Oc2cc(C(=O)Nc3cccc(C(F)(F)F)c3)ccc2C)n1
Potency [1]: 16.6 µM (active) | Potency [2]: 16600 nM (active) | Potency [3]: 16.6 µM (active) | Potency [4]: 9350 nM (active) | Potency [5]: 23.5 µM (active) | Potency [6]: 9350 nM (active) | Potency [7]: 5.9 µM (active) | Potency [9]: 1.05 µM (active) | Potency [18]: 18.7 µM (active) | Potency [10]: 4.18 µM (active) | Potency [11]: 18.7 µM (active) | Potency [12]: 14.8 µM (active) | Potency [13]: 8330 nM (active) | Potency [14]: 7.43 µM (active) | Potency [16]: 10.5 µM (active) | Potency [17]: 9.35 µM (active)

CC1(O)CC(c2nc(-c3ccc4ccc(-c5ccccc5)nc4c3)c3c(N)nccn23)C1 (stereo not given)
Potency [1]: 7.43 µM (active) | Potency [2]: 83.3 nM (active) | Potency [3]: 6.62 µM (active) | Potency [4]: 2960 nM (active) | Potency [5]: 5.9 µM (active) | Potency [6]: 105 nM (active) | Potency [7]: 0.59 µM (active) | Potency [8]: 1.05 µM (active) | Potency [9]: 4.18 µM (active) | Potency [19]: 10.5 nM (active) | Potency [10]: 6.62 µM (active) | Potency [11]: 6.62 µM (active) | Potency [12]: 23.5 µM (active) | Potency [13]: 372 nM (active) | Potency [14]: 2.35 µM (active) | Potency [15]: 16.6 µM (active) | Potency [16]: 2.35 µM (active) | Potency [17]: 1.18 µM (active)

Cc1cnc(Nc2ccc(F)cc2Cl)nc1-c1c[nH]c(C(=O)N[C@H](CO)c2cccc(Cl)c2)c1
Potency [1]: 29.6 µM (active) | Potency [2]: 7430 nM (active) | Potency [3]: 23.5 µM (active) | Potency [4]: 4180 nM (active) | Potency [5]: 23.5 µM (active) | Potency [6]: 14800 nM (active) | Potency [7]: 1.05 µM (active) | Potency [8]: 7.43 µM (active) | Potency [9]: 0.526 µM (active) | Potency [18]: 16.6 µM (active) | Potency [19]: 7430 nM (active) | Potency [10]: 9.35 µM (active) | Potency [12]: 16.6 µM (active) | Potency [14]: 6.62 µM (active) | Potency [15]: 23.5 µM (active) | Potency [16]: 10.5 µM (active) | Potency [17]: 3.32 µM (active)

CC1COC2(CCN(c3nc(=O)c4cc(C(F)(F)F)cc([N+](=O)[O-])c4s3)CC2)O1 (stereo not given)
Potency [1]: inactive | Potency [2]: inactive | Potency [3]: inactive | Potency [4]: inactive | Potency [5]: inactive | Potency [6]: inactive | Potency [7]: inactive | Potency [8]: inactive | Potency [18]: inactive | Potency [19]: inactive | Potency [10]: inactive | Potency [11]: inactive | Potency [12]: inactive | Potency [13]: inactive | Potency [15]: inactive

CC(C)(C)OC(=O)Nc1ccc(-c2cc(C(=O)NCCCCCCC(=O)NO)no2)cc1
Potency [1]: 1.32 µM (active) | Potency [2]: 833 nM (active) | Potency [3]: 3.72 µM (active) | Potency [4]: 590 nM (active) | Potency [5]: 0.743 µM (active) | Potency [6]: 935 nM (active) | Potency [7]: 2.35 µM (active) | Potency [9]: 5.9 µM (active) | Potency [18]: 3.72 µM (active) | Potency [11]: 2.35 µM (active) | Potency [12]: 3.72 µM (active) | Potency [13]: 935 nM (active) | Potency [15]: 1.66 µM (active) | Potency [16]: 0.935 µM (active) | Potency [17]: 2.64 µM (active)

CN(C)CC=CC(=O)Nc1cc2c(Nc3ccc(F)c(Cl)c3)ncnc2cc1O[C@H]1CCOC1
Potency [1]: 14.8 µM (active) | Potency [2]: 3720 nM (active) | Potency [3]: 16.6 µM (active) | Potency [4]: 935 nM (active) | Potency [5]: 18.7 µM (active) | Potency [6]: 5260 nM (active) | Potency [7]: 2.64 µM (active) | Potency [8]: 3.72 µM (active) | Potency [9]: 7.43 µM (active) | Potency [18]: 8.33 µM (active) | Potency [11]: 4.69 µM (active) | Potency [12]: 5.9 µM (active) | Potency [13]: 1320 nM (active) | Potency [14]: 2.64 µM (active) | Potency [15]: 16.6 µM (active) | Potency [16]: 1.18 µM (active) | Potency [17]: 2.09 µM (active)

C#Cc1cccc(Nc2ncnc3cc(OC)c(OCCCCCCC(=O)NO)cc23)c1
Potency [1]: 0.0743 µM (active) | Potency [2]: 66.2 nM (active) | Potency [3]: 0.469 µM (active) | Potency [4]: 52.6 nM (active) | Potency [5]: 0.118 µM (active) | Potency [6]: 74.3 nM (active) | Potency [7]: 0.0743 µM (active) | Potency [8]: 0.0526 µM (active) | Potency [9]: 0.372 µM (active) | Potency [19]: 66.2 nM (active) | Potency [10]: 0.0166 µM (active) | Potency [11]: 0.132 µM (active) | Potency [12]: 0.296 µM (active) | Potency [14]: 0.0743 µM (active) | Potency [15]: 0.0662 µM (active) | Potency [16]: 0.148 µM (active) | Potency [17]: 0.0833 µM (active)

Nc1ccn([C@@H]2CS[C@H](CO)O2)c(=O)n1
Potency [1]: inactive | Potency [2]: 42900 nM (active) | Potency [3]: inactive | Potency [4]: inactive | Potency [5]: inactive | Potency [6]: inactive | Potency [7]: inactive | Potency [8]: inactive | Potency [18]: inactive | Potency [13]: 24100 nM (active) | Potency [15]: inactive | Potency [16]: inactive | Potency [17]: 10.8 µM (active)
